# Values joined by “and” are separate entries in the source; they are usually repeats but may differ in a detail not shown here. Equal values may be shown once. Inconclusive results are not listed. A call without a number means that no potency is given here. A structure can be active in one record and inactive in another. Active and inactive are the calls of the source. Calls follow the shape of the dose curve; as a rule, active = well fitted curve in the direction sought with a large enough effect in the repeat runs; inconclusive = weak or mixed curves; inactive = no such curve, though single readings can be large; an effect the other way counts as inactive or inconclusive.
# Assay: A CellTox Green Cytotoxicity Assay to monitor cytotoxicity in HepG2 cells - 16 hour (AID 1224876); also: nearly all actives have a fitted effect of over 45% in size; also: potency is read from the fitted curve at half-maximal effect
# Conditions: CellTox Green fluorescence; series mostly up to 76.8 µM; cytotoxicity increase: at the top concentration
# How it was run: (§1)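 Cells and non-lytic dye reagent are dispensed together (600 HepG2 cells/well) and incubated 5 h before DMSO compound transfer. Kinetic fluorescence is then recorded in the same wells during 40 h at 37 C.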
SMILES,Potency,cytotoxicity increase
Oc1ccc2ccccc2c1N=Nc1ccccc1,inactive,
C=C1CC[C@H](O)CC1=C/C=C1\CCC[C@]2(C)[C@@H]([C@H](C)/C=C/[C@H](C)C(C)C)CC[C@@H]12,inactive,
COC(=O)c1ccc(C(=O)OC)cc1,inactive,
CN(C)c1cccc(O)c1,,4.31% (inactive)
O=S(=O)(O)c1cc(S(=O)(=O)O)c2c(N=Nc3ccccc3)c(O)ccc2c1,,-15.5% (inactive)
CC#C[C@]1(O)CC[C@H]2[C@@H]3CCC4=CC(=O)CCC4=C3[C@@H](c3ccc(N(C)C)cc3)C[C@@]21C,inactive,
C=C(C)C(=O)OCC(CC)(COC(=O)C(=C)C)COC(=O)C(=C)C,inactive and 42.9 µM (active),
CC(C)n1c(/C=C/[C@@H](O)C[C@@H](O)CC(=O)O)c(-c2ccc(F)cc2)c2ccccc21,inactive,
O=C(c1cc(O)c(O)c(O)c1)c1ccc(O)c(O)c1O,inactive,
CCOC(=O)/C=C\C(=O)OCC,inactive,
CC1=C(CC(=O)O)c2cc(F)ccc2/C1=C\c1ccc(S(C)=O)cc1 (stereo unspecified),inactive,
O=C(O)c1ccc([N+](=O)[O-])cc1,inactive,
CC1(C)CC(N=C=O)CC(C)(CN=C=O)C1 (stereo unspecified),inactive,
CC(=O)Nc1ccc(C(=O)O)cc1,inactive,

# Assay: qHTS RealTime-Glo MT Cell Viability Assay in HepG2 cells - 32 hour (AID 1224877); also: nearly all actives have a fitted effect of over 55% in size
# Conditions: RealTime-Glo luminescence; series mostly up to 76.8 µM; activity change, negative = cytotoxic: at the top concentration
# How it was run: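 Viability was tracked continuously by NanoLuc luminescence from prosubstrate reduced by living HepG2 cells, at successive time points over 40 h of compound exposure. Cells with reagent were preincubated 5 h at 37 °C before compound addition.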
SMILES,Potency,"activity change, negative = cytotoxic"
CC1=C(/C=C/C(C)=C/C=C/C(C)=C/CO)C(C)(C)CCC1,inactive,
COC(=O)c1ccccc1O,inactive,
Oc1ccc2ccccc2c1N=Nc1ccccc1,inactive,
C[C@@H](O)[C@H]1C(=O)N2C(C(=O)O)=C(S[C@@H]3CN[C@H](C(=O)N(C)C)C3)[C@H](C)[C@H]12,inactive,
C=C1CC[C@H](O)CC1=C/C=C1\CCC[C@]2(C)[C@@H]([C@H](C)/C=C/[C@H](C)C(C)C)CC[C@@H]12,inactive,
CCc1ccc(O)cc1,inactive,
COC(=O)c1ccc(C(=O)OC)cc1,inactive,
OCC#CCO,inactive,
CN(C)c1cccc(O)c1,inactive,
COCC(=O)O,inactive,
CC1=CC[C@H]2C[C@@H]1C2(C)C,inactive,
CC(C)(C)C1CCC(O)CC1 (stereo unspecified),inactive,
O=S(=O)(O)c1cc(S(=O)(=O)O)c2c(N=Nc3ccccc3)c(O)ccc2c1,inactive,
S=c1nc[nH]c2nc[nH]c12,inactive,
O=C(Cl)c1c(Cl)c(Cl)c(C(=O)Cl)c(Cl)c1Cl,inactive,
Nc1nc2ncc(CNc3ccc(C(=O)N[C@@H](CCC(=O)O)C(=O)O)cc3)nc2c(=O)[nH]1,inactive,
CC1Cc2ccccc2N1NC(=O)c1ccc(Cl)c(S(N)(=O)=O)c1 (stereo unspecified),inactive,
C=C(C)C(=O)OCC(CC)(COC(=O)C(=C)C)COC(=O)C(=C)C,inactive,
CCCCCCCCCCCCOCC1CO1 (stereo unspecified),inactive,

SMILES,Potency,"activity change, negative = cytotoxic"
CC(C)n1c(/C=C/[C@@H](O)C[C@@H](O)CC(=O)O)c(-c2ccc(F)cc2)c2ccccc21,inactive,
NC(=O)NNc1ccccc1,inactive,
O=C(c1cc(O)c(O)c(O)c1)c1ccc(O)c(O)c1O,,-24% (inactive)
O=C(Oc1ccccc1)c1ccc(O)cc1,inactive,
CCc1ccccc1O,inactive,
Cc1cc(O)cc(C)c1Cl,inactive,
CCOC(=O)/C=C\C(=O)OCC,inactive,
CC1=C(CC(=O)O)c2cc(F)ccc2/C1=C\c1ccc(S(C)=O)cc1 (stereo unspecified),inactive,
Nc1cc(-c2ccncc2)c[nH]c1=O,inactive,
CCCCCCCCCCC=CC1CC(=O)OC1=O (stereo unspecified),inactive,
C=CC(=O)OCCCCCCCC(C)C,inactive,
CCCCOCCOCCOC(=O)CCCCC(=O)OCCOCCOCCCC,inactive,
O=C(O)c1ccc([N+](=O)[O-])cc1,inactive,
CC1(C)CC(N=C=O)CC(C)(CN=C=O)C1 (stereo unspecified),inactive,
NC(=O)/N=N/C(N)=O,inactive,
CNC[C@H](O)[C@@H](O)[C@H](O)[C@H](O)CO,inactive,
CC(=O)Nc1ccc(C(=O)O)cc1,inactive,
O=C1O[C@H](CO)[C@@H](O)[C@H](O)[C@H]1O,inactive,
C=C(C)C(=O)OCCCCCC,inactive,

# Assay: A CellTox Green Cytotoxicity Assay to monitor cytotoxicity in HepG2 cells - 24 hour (AID 1224878); also: nearly all actives have a fitted effect of over 45% in size; also: potency is read from the fitted curve at half-maximal effect
# Conditions: CellTox Green fluorescence; series mostly up to 76.8 µM; cytotoxicity: at the top concentration
# How it was run: as §1
SMILES,Potency,cytotoxicity
CC1=C(/C=C/C(C)=C/C=C/C(C)=C/CO)C(C)(C)CCC1,inactive,
COC(=O)c1ccccc1O,inactive,
Oc1ccc2ccccc2c1N=Nc1ccccc1,inactive,
C[C@@H](O)[C@H]1C(=O)N2C(C(=O)O)=C(S[C@@H]3CN[C@H](C(=O)N(C)C)C3)[C@H](C)[C@H]12,inactive,
C=C1CC[C@H](O)CC1=C/C=C1\CCC[C@]2(C)[C@@H]([C@H](C)/C=C/[C@H](C)C(C)C)CC[C@@H]12,,-3.73% (inactive)
CCc1ccc(O)cc1,inactive,
COC(=O)c1ccc(C(=O)OC)cc1,22.2 µM (active) and inactive,
OCC#CCO,inactive,
CN(C)c1cccc(O)c1,,4.14% (inactive)
COCC(=O)O,inactive,
CC1=CC[C@H]2C[C@@H]1C2(C)C,,-16.9% (inactive)
CC(C)(C)C1CCC(O)CC1 (stereo unspecified),inactive,
O=S(=O)(O)c1cc(S(=O)(=O)O)c2c(N=Nc3ccccc3)c(O)ccc2c1,inactive,
CC#C[C@]1(O)CC[C@H]2[C@@H]3CCC4=CC(=O)CCC4=C3[C@@H](c3ccc(N(C)C)cc3)C[C@@]21C,inactive,
S=c1nc[nH]c2nc[nH]c12,inactive,
O=C(Cl)c1c(Cl)c(Cl)c(C(=O)Cl)c(Cl)c1Cl,inactive,
Nc1nc2ncc(CNc3ccc(C(=O)N[C@@H](CCC(=O)O)C(=O)O)cc3)nc2c(=O)[nH]1,inactive,
CC1Cc2ccccc2N1NC(=O)c1ccc(Cl)c(S(N)(=O)=O)c1 (stereo unspecified),inactive,
C=C(C)C(=O)OCC(CC)(COC(=O)C(=C)C)COC(=O)C(=C)C,inactive and 38.2 µM (active),
CCCCCCCCCCCCOCC1CO1 (stereo unspecified),inactive,

SMILES,Potency,cytotoxicity
CC(C)n1c(/C=C/[C@@H](O)C[C@@H](O)CC(=O)O)c(-c2ccc(F)cc2)c2ccccc21,6.17 µM (active) and 10.7 µM (active),
NC(=O)NNc1ccccc1,inactive,
O=C(c1cc(O)c(O)c(O)c1)c1ccc(O)c(O)c1O,inactive,
O=C(Oc1ccccc1)c1ccc(O)cc1,,17.1% (inactive)
CCc1ccccc1O,inactive,
Cc1cc(O)cc(C)c1Cl,,15.3% [at 35.3 µM] (inactive)
CCOC(=O)/C=C\C(=O)OCC,,-9.23% (inactive)
CC1=C(CC(=O)O)c2cc(F)ccc2/C1=C\c1ccc(S(C)=O)cc1 (stereo unspecified),inactive,
Nc1cc(-c2ccncc2)c[nH]c1=O,inactive,
CCCCCCCCCCC=CC1CC(=O)OC1=O (stereo unspecified),,21% (inactive)
C=CC(=O)OCCCCCCCC(C)C,inactive,
CCCCOCCOCCOC(=O)CCCCC(=O)OCCOCCOCCCC,inactive,
O=C(O)c1ccc([N+](=O)[O-])cc1,inactive,
CC1(C)CC(N=C=O)CC(C)(CN=C=O)C1 (stereo unspecified),inactive,
NC(=O)/N=N/C(N)=O,inactive,
CNC[C@H](O)[C@@H](O)[C@H](O)[C@H](O)CO,inactive,
CC(=O)Nc1ccc(C(=O)O)cc1,inactive,
O=C1O[C@H](CO)[C@@H](O)[C@H](O)[C@H]1O,inactive,
C=C(C)C(=O)OCCCCCC,inactive,
